Measured values as given in PubChem BioAssay (Tox21).
Records with an inconclusive call do not appear. Activity calls are given as the source filed them. Unless noted, calls follow the shape of the dose curve; as a rule, active = well fitted curve in the direction sought with a large enough effect in the repeat runs; inconclusive = weak or mixed curves; inactive = no such curve, though single readings can be large; an effect the other way counts as inactive or inconclusive.

Columns and labels:
[1] = target: Retinoic acid receptor RXR-alpha (Homo sapiens) (UniProt P19793); assay: qHTS assay to identify small molecule agonists of the RXR signaling pathway (AID 1159527; calls by dose curve; also: nearly all actives have a fitted effect of over 35% in size; also: potency is read from the fitted curve at half-maximal effect)
Procedure, shortened: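 Compounds in DMSO were added to RXR-alpha-UAS-bla HEK 293T cells kept in 2% charcoal-stripped serum, and incubated 16 hr at 37 C with 5% CO2. Reporter signal came from a 2 hr B/G FRET substrate step.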

[2] = qHTS assay to identify small molecule antagonists of the retinoid acid receptor (RAR) signaling pathway - cell viability counter screen (AID 1159551); also: nearly all actives have a fitted effect of over 35% in size
Procedure, shortened: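 Luminescent ATP quantitation (CellTiter-Glo) gave cell viability in C3RL4 cells exposed to test chemicals for 6 h at 37 C alongside 1 uM final retinol.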

[3] = qHTS assay to identify small molecule antagonists of the retinoic acid receptor (RAR) signaling pathway (AID 1159552; also: nearly all actives have a fitted effect of over 50% in size)
Procedure, shortened: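 Antagonism of retinol-induced RARE reporter activity was measured in C3RL4 cells. Exposure to compounds and 1 uM final retinol lasted 6 hr at 37 C, with luminescence as endpoint.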

[4] = qHTS assay to identify small molecule agonists of the retinoic acid receptor (RAR) signaling pathway (AID 1159553)
Procedure, shortened: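 Luminescence from a RARE-driven luciferase reporter in C3RL4 cells served as the read-out, measured after 30 min with detection reagent at room temperature. Compounds in DMSO were applied for 6 hr at 37 C following overnight seeding.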

[5] = qHTS assay to identify small molecule antagonists of the estrogen related receptor (ERR) signaling pathway from Tox21 library - cell viability counter screen (AID 1224834); also: nearly all actives have a fitted effect of over 30% in size
Procedure, shortened: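 Fluorescence from CellTiter-Fluor gives the viability read-out, taken 30 min after reagent addition. Before that, ERR cells seeded 6 h earlier were incubated with compounds for 17.5 h at 37 C.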

[6] = qHTS assay to identify small molecule agonists of the constitutive androstane receptor (CAR) signaling pathway - cell viability counter screen (AID 1224836); also: series mostly up to about 92 µM; nearly all actives have a fitted effect of over 45% in size
Procedure, shortened: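 Double-stable HepG2 hepatoma cells (hCAR plus CYP2B6-2.2kb) are treated for 23 h at 37 C with test compounds in 15-point concentration series. PK11195 at 0.75 uM final is co-added. Cell viability is quantified by CellTiter-Fluor.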

[7] = qHTS assay to identify small molecule antagonists of the constitutive androstane receptor (CAR) signaling pathway - cell viability counter screen (AID 1224837); also: series mostly up to about 92 µM; nearly all actives have a fitted effect of over 45% in size
Procedure, shortened: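 HepG2-CYP2B6-hCAR cells, 2500/well, 4 hr pre-incubation; compound titration, 15 conc.; CITCO 50 nM final; 23 hr, 37 C/5% CO2; CellTiter-Fluor, fluorescence intensity.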

[8] = target: Nuclear receptor subfamily 1 group I member 3 (Homo sapiens) (UniProt Q14994); assay: qHTS assay to identify small molecule antagonists of the constitutive androstane receptor (CAR) signaling pathway (AID 1224838);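 also: HepG2 cells stably expressing hCAR with CYP2B6 luciferase reporter stimulated by CITCO; nearly all actives have a fitted effect of over 40% in size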
Procedure, shortened: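 HepG2-CYP2B6-hCAR cells; 4 h pre-incubation; cpd (15 conc) + CITCO 50 nM final; 24 h, 37 C/5% CO2; ONE-Glo, luminescence.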

[9] = target: Nuclear receptor subfamily 1 group I member 3 (Homo sapiens) (UniProt Q14994); assay: qHTS assay to identify small molecule agonists of the constitutive androstane receptor (CAR) signaling pathway (AID 1224839);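 also: HepG2 cells stably carrying human CAR and a CYP2B6 luciferase reporter; series mostly up to about 92 µM; nearly all actives have a fitted effect of over 15% in size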
Procedure, shortened: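 Readout: firefly luciferase luminescence via ONE-Glo. System: HepG2 double-stable for hCAR and CYP2B6-2.2kb. Conditions: 15-point compound titration, PK11195 at 0.75 uM final, 24 h incubation.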

[10] = qHTS assay to identify small molecule antagonists of the estrogen related receptor signaling pathway with the pleiotropic PPARgamma coactivator (PGC) from Tox21 10K library - cell viability counter screen (AID 1224840; active = well fitted cell-killing curve with a large enough effect in the repeat runs, not every such curve was filed as active; also: nearly all actives have a fitted effect of over 40% in size)
Procedure, shortened: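 PGC/ERR cells, 2,000/well; 6 h pre-incubation 37 C/5% CO2; cpd in DMSO via pin tool; 17.5 h 37 C; CellTiter-Fluor, 30 min; fluorescence.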

[11] = target: Thyrotropin receptor (Homo sapiens) (UniProt P16473); assay: qHTS assay to identify small molecule agonists of the thyroid stimulating hormone receptor (TSHR) signaling pathway (AID 1224843; calls by dose curve; also: nearly all actives have a fitted effect of over 45% in size)
Procedure, shortened: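 Screening of the Tox21 10K collection used HEK293 cells engineered with TSHR at 800 cells per well. After a 30-min room-temperature compound exposure, HTRF cAMP reagents were added and fluorescence recorded 1 h later.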

[12] = qHTS assay to identify small molecule agonists of the hypoxia (HIF-1) signaling pathway - cell viability counter screen (AID 1224844; calls by dose curve; also: nearly all actives have a fitted effect of over 50% in size)
Procedure, shortened: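 ME-180 HRE-bla cells, 2,000/well, 0.5% dialyzed FBS; 5 hr settle, 17 hr compound at 37C/5% CO2; CCF4-AM reporter read first, then CellTiter-Glo luminescence after 30 min RT.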

[13] = qHTS assay to identify small molecule agonists of H2AX (AID 1224845; active = well fitted activation curve with a large enough effect in the signal ratio in the repeat runs, not every such curve was filed as active; the % refers to the signal ratio)
Procedure, shortened: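 Phospho-H2AX Ser139 measured by HTRF (ex 320 nm; em 665 and 620 nm) after 24 hr antibody incubation. Compounds, 15 concentrations, 0.76% DMSO, were applied to CHO-K1 cells for 3hr at 37C before lysis.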

[14] = qHTS assay to identify small molecule agonists of the hypoxia (HIF-1) signaling pathway (AID 1224846; active = well fitted activation curve with a large enough effect in the signal ratio in the repeat runs, not every such curve was filed as active; the % refers to the signal ratio)
Procedure, shortened: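 Cell line: CellSensor HRE-bla ME-180; 2,000 cells/well; 0.5% dialyzed FBS; 5 h preincubation; DMSO compound pin transfer; 17 h, 37C, 5% CO2; CCF4-AM added; bla FRET signal scored for activation.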

[15] = qHTS assay to identify small molecule agonists of H2AX - cell viability counter screen (AID 1224847; calls by dose curve;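 also: wild-type CHO-K1 cells; top concentration of the series differs between compounds; nearly all actives have a fitted effect of over 30% in size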)
Procedure, shortened: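 For this counter screen, overnight-attached CHO-K1 cells received test compounds (15 concentrations, 0.76% DMSO final); 3 hr later at 37C, CellTiter-Glo reagent was added and luminescence recorded after 30 min at room temperature.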

[16] = target: Luciferin 4-monooxygenase (Photinus pyralis) (UniProt P08659); assay: qHTS assay to identify small molecule inhibitors of firefly luciferase (AID 1224835); also: series mostly up to about 120 µM; nearly all actives have a fitted effect of over 25% in size
Procedure, shortened: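 Inhibition of purified Photinus luciferase is measured by luminescence. Substrate levels (D-luciferin, ATP) sit at their KM values. Each compound is tested in a concentration series.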

[17] = qHTS assay to identify small molecule antagonists of the estrogen related receptor signaling pathway with the pleiotropic PPARgamma coactivator (PGC) from Tox21 10K library (AID 1224841; call rule not given here; also: series mostly up to about 92 µM; actives are mostly falling curves and most rising ones were filed inactive; nearly all actives have a fitted effect of over 50% in size)
Procedure, shortened: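 PGC/ERR cell line, 2,000 cells/well; 6 h pre-incubation 37 C/5% CO2; compounds (DMSO) pinned in; 18 h, 37 C; One-Glo, 30 min RT; luminescence.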

[18] = qHTS assay to identify small molecule agonists of the estrogen related receptor signaling pathway with the pleiotropic PPARgamma coactivator (PGC) from Tox21 10K library (AID 1224842); also: nearly all actives have a fitted effect of over 15% in size
Procedure, shortened: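 Luminescence from One-Glo (30 min, room temperature) measured after PGC/ERR cells had 18 h at 37 C with pinned compound (23 nL in DMSO). Cells had been seeded at 2,000 per well and pre-incubated 6 h.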

[19] = qHTS assay to identify small molecule antagonists of the estrogen related receptor (ERR) signaling pathway from Tox21 library (AID 1224848); also: nearly all actives have a fitted effect of over 50% in size; also: potency is read from the fitted curve at half-maximal effect
Procedure, shortened: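 Antagonist-mode screen of the Tox21 10K library in an NTP-provided ERR reporter cell line; 18 h compound exposure at 37 C, luminescence measured with ONE-Glo.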
% is scaled to controls: 0 for no effect and ±100 for the full control effect.

Sequence of Thyrotropin receptor (Homo sapiens) (P16473 whole entry, looked up): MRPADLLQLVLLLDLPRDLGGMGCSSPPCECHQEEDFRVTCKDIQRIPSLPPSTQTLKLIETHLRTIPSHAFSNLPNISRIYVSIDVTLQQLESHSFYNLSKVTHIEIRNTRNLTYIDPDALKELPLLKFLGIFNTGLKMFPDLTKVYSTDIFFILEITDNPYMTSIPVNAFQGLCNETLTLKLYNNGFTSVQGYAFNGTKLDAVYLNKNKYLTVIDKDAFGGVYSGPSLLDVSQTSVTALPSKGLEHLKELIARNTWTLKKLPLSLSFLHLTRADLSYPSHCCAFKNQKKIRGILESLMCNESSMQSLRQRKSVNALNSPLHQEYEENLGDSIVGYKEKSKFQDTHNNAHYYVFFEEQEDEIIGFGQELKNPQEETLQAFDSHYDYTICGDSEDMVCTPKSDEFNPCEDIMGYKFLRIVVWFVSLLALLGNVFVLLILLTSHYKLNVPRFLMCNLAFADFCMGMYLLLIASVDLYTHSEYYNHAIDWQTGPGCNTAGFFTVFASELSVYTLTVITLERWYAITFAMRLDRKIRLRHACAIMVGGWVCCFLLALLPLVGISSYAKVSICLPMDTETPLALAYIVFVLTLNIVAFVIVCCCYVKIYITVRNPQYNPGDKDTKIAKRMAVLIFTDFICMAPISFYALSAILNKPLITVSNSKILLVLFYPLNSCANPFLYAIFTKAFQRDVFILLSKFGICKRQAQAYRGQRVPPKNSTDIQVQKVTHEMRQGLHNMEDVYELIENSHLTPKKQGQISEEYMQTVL
Sequence of Luciferin 4-monooxygenase (Photinus pyralis) (P08659 whole entry, looked up): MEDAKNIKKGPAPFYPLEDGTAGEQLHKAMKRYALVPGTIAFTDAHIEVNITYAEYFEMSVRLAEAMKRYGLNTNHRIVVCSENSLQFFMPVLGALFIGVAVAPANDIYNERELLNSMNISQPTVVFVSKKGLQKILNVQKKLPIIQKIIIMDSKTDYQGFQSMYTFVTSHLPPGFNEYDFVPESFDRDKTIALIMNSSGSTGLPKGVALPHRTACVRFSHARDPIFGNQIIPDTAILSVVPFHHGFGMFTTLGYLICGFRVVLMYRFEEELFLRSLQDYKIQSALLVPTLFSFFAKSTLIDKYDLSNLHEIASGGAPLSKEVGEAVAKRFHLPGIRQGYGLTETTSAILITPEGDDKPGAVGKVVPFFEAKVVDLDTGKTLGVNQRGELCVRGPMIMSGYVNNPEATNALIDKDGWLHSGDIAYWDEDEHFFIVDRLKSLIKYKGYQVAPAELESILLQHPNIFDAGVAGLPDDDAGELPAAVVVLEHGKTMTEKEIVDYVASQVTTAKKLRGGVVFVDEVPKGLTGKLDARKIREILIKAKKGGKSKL
Sequence of Retinoic acid receptor RXR-alpha (Homo sapiens) (P19793 whole entry, looked up): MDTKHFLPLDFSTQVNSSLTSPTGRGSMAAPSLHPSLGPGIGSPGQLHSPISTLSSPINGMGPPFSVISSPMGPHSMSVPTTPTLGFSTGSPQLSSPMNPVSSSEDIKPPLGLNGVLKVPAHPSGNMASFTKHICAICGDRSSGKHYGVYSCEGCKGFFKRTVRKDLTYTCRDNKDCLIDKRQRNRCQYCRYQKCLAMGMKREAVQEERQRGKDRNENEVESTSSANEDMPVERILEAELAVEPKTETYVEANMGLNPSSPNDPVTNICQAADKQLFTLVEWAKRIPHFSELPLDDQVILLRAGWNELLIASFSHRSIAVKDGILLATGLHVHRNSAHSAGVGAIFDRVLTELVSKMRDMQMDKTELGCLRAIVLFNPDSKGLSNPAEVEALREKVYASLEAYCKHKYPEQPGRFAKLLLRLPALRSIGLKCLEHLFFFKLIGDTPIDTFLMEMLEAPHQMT
Sequence of Nuclear receptor subfamily 1 group I member 3 (Homo sapiens) (Q14994 whole entry, looked up): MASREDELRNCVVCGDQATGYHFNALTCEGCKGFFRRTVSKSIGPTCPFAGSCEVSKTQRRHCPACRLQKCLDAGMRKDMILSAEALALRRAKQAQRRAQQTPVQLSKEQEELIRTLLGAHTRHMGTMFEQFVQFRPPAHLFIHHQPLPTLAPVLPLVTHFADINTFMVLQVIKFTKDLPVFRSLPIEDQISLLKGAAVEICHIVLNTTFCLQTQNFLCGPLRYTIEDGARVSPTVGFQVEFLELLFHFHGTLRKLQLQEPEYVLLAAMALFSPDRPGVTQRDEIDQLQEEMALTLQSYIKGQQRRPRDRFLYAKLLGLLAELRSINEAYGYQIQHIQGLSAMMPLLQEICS

Cc1ccc(N)cc1S(=O)(=O)O
inactive: Potency [1] | outcome [2] | outcome [3] | Potency [4] | outcome [5] | outcome [6] | outcome [7] | Potency [8] | Potency [9] | outcome [10] | outcome [11] | outcome [12] | outcome [13] | outcome [14] | outcome [15]

[O]=[Mo](=[O])=[O]
inactive: activation [1] 0.58% [at 15.8 µM] | activity change, negative = cytotoxicity [2] 3.04% [at 19 µM] | activity, negative = inhibition [3] 8.42% [at 19 µM] | Potency [4] | viability change, negative = cytotoxic [5] 3.34% [at 19 µM] | activity change, negative = inhibition [16] 0.269% [at 23.6 µM] | viability change, negative = cytotoxic [6] -3.23% [at 19 µM] | activity change, negative = cytotoxicity [7] -0.0508% [at 19 µM] | activity, negative = inhibition [8] -9.59% [at 19 µM] | activation [9] -3.75% [at 19 µM] | viability change, negative = cytotoxic [10] -2.25% [at 19 µM] | activation [11] -6.48% [at 19 µM] | activity change, negative = cytotoxicity [12] -18.3% [at 15.8 µM] | activation [14] -0.622% [at 15.8 µM] | activity change, negative = cytotoxicity [15] -2.98% [at 31.6 µM]

CCCCCCCCCCCCCBr
inactive: Potency [1] | outcome [2] | outcome [3] | Potency [4] | outcome [5] | outcome [6] | outcome [7] | Potency [9] | outcome [10] | outcome [17] | outcome [18] | outcome [12] | outcome [13] | outcome [14] | outcome [15] | Potency [19]

CCCCOC(=O)[C@H](C)O
inactive: Potency [1] | outcome [2] | outcome [3] | Potency [4] | outcome [5] | Potency [16] | outcome [6] | outcome [7] | Potency [9] | outcome [10] | outcome [11] | outcome [12] | outcome [13] | outcome [14] | outcome [15]

O=C1NC(c2ccccc2)(c2ccccc2)C(=O)N1COP(=O)(O)O
inactive: Potency [1] | outcome [2] | outcome [3] | Potency [4] | Potency [16] | outcome [6] | outcome [7] | Potency [8] | Potency [9] | outcome [10] | outcome [11] | outcome [12] | outcome [13] | outcome [14] | outcome [15]

O=C(CCCCC(=O)Nc1c(I)cc(I)c(C(=O)O)c1I)Nc1c(I)cc(I)c(C(=O)O)c1I
inactive: Potency [1] | outcome [2] | outcome [3] | Potency [4] | Potency [16] | outcome [6] | outcome [7] | Potency [8] | Potency [9] | outcome [10] | outcome [18] | outcome [11] | outcome [12] | outcome [15]
active: Potency [19] 21.1 µM

COC(=O)c1ccccc1C(=O)O
inactive: outcome [2] | outcome [3] | Potency [4] | outcome [5] | Potency [16] | outcome [6] | outcome [7] | Potency [8] | Potency [9] | outcome [10] | outcome [11] | outcome [12] | outcome [13] | outcome [14] | outcome [15]
active: Potency [1] 21.9 µM

Cc1c(Cl)cccc1Cl
inactive: Potency [1] | outcome [2] | outcome [3] | Potency [4] | outcome [5] | Potency [16] | outcome [6] | outcome [7] | Potency [8] | Potency [9] | outcome [10] | outcome [11] | outcome [12] | outcome [13] | outcome [15]
